Measurements: PubChem BioAssay AID1159580 (chemical genetic matrix, 2015)
The campaign covered roughly 5,500 compounds. About 2,000 (36%) were called active. About 18% were inconclusive and are not listed. Cut-off read from the data, not from the text of the source: active = normalized growth mostly below about 0.91 (no sharp cut-off); inconclusive = no clear call, values can overlap the other calls; inactive = mostly above about 0.92. The list shows a part of the results.

Test: chemical genetic growth profiling, strain panel (AID 1159580);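 note: tested at 20 µM; growth read once vehicle control cultures reached saturation at 30 °C; 1 = growth at the plate median or of vehicle wells; lower values mean less growth of the strain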
Details: growth OD

Measured: normalized growth

CC[C@@H](C(=O)C(C)[C@@H](O)[C@H](C)CCc1ccc(C)c(O)c1C(=O)O)C1OC(CC)(C2CC[C@](O)(CC)[C@H](C)O2)C[C@@H]1C (some centres undefined)
active: S. cerevisiae deletion strains, locus YKL085W, strain MDH1 (second series), stronger effect = lower value 1.28 [resistant] | S. cerevisiae deletion strains, locus YKL085W, strain MDH1, stronger effect = lower value 1.28 [resistant] | S. cerevisiae deletion strains, locus YLL001W, strain dnm1, stronger effect = lower value 1.1 [resistant] | S. cerevisiae deletion strains, locus YMR231W, strain pep5, stronger effect = lower value 0.208 | S. cerevisiae deletion strains, locus YOR106W, strain vam3, stronger effect = lower value 0.557 | S. cerevisiae deletion strains, locus YOR270C, strain vph1, stronger effect = lower value 0.597
inactive: S. cerevisiae deletion strains, locus YJR043C, strain POL32, stronger effect = lower value 1.02 | S. cerevisiae deletion strains, locus YJR066W, strain TOR1, stronger effect = lower value 0.928 | S. cerevisiae deletion strains, locus YJR075W, strain HOC1, stronger effect = lower value 1.01 | S. cerevisiae deletion strains, locus YKL068W, stronger effect = lower value 1 | S. cerevisiae deletion strains, locus YKL160W, strain elf1, stronger effect = lower value 1.05 | S. cerevisiae deletion strains, locus YKL190W, strain CNB1, stronger effect = lower value 1 | S. cerevisiae deletion strains, locus YKR001C, strain vps1, stronger effect = lower value 1.04 | S. cerevisiae deletion strains, locus YKR026C, strain gcn3, stronger effect = lower value 1.07 | S. cerevisiae deletion strains, locus YKR091W, strain srl3, stronger effect = lower value 1.07 | S. cerevisiae deletion strains, locus YLL026W, stronger effect = lower value 1.06 | S. cerevisiae deletion strains, locus YLL041C, strain sdh2, stronger effect = lower value 1.05 | S. cerevisiae deletion strains, locus YLR027C, strain aat2, stronger effect = lower value 1.05 | S. cerevisiae deletion strains, locus YLR039C, strain RIC1, stronger effect = lower value 1.26 | S. cerevisiae deletion strains, locus YLR058C, strain SHM2, stronger effect = lower value 1.02 | S. cerevisiae deletion strains, locus YLR102C, strain apc9, stronger effect = lower value 1.03 | S. cerevisiae deletion strains, locus YLR113W, strain HOG1, stronger effect = lower value 0.964 | S. cerevisiae deletion strains, locus YLR221C, strain rsa3, stronger effect = lower value 1.06 | S. cerevisiae deletion strains, locus YLR258W, strain gsy2, stronger effect = lower value 1.06 | S. cerevisiae deletion strains, locus YLR262C, strain YPT6 (second series), stronger effect = lower value 1.08 | S. cerevisiae deletion strains, locus YLR262C, strain YPT6, stronger effect = lower value 1.34 | S. cerevisiae deletion strains, locus YLR268W, strain sec22, stronger effect = lower value 0.996 | S. cerevisiae deletion strains, locus YLR320W, strain mms22, stronger effect = lower value 1.05 | S. cerevisiae deletion strains, locus YLR330W, strain CHS5, stronger effect = lower value 1.04 | S. cerevisiae deletion strains, locus YLR342W, strain FKS1 (second series), stronger effect = lower value 0.97 | S. cerevisiae deletion strains, locus YLR342W, strain FKS1, stronger effect = lower value 1.05 | S. cerevisiae deletion strains, locus YLR357W, strain rsc2, stronger effect = lower value 1.12 | S. cerevisiae deletion strains, locus YLR370C, strain arc18, stronger effect = lower value 1.04 | S. cerevisiae deletion strains, locus YLR371W, strain rom2, stronger effect = lower value 1 | S. cerevisiae deletion strains, locus YLR384C, strain iki3, stronger effect = lower value 1.08 | S. cerevisiae deletion strains, locus YLR418C, strain cdc73, stronger effect = lower value 0.959 | S. cerevisiae deletion strains, locus YML016C, strain PPZ1, stronger effect = lower value 1.03 | S. cerevisiae deletion strains, locus YML032C, strain rad52, stronger effect = lower value 1 | S. cerevisiae deletion strains, locus YML120C, strain ndi1, stronger effect = lower value 1.07 | S. cerevisiae deletion strains, locus YML124C, strain tub3, stronger effect = lower value 1.03 | S. cerevisiae deletion strains, locus YMR058W, strain fet3, stronger effect = lower value 1.04 | S. cerevisiae deletion strains, locus YMR078C, strain ctf18, stronger effect = lower value 1.06 | S. cerevisiae deletion strains, locus YMR125W, strain sto1, stronger effect = lower value 1.08 | S. cerevisiae deletion strains, locus YMR129W, stronger effect = lower value 1.07 | S. cerevisiae deletion strains, locus YMR205C, strain PFK2, stronger effect = lower value 1.04 | S. cerevisiae deletion strains, locus YMR223W, strain ubp8, stronger effect = lower value 0.996 | S. cerevisiae deletion strains, locus YMR307W, strain GAS1, stronger effect = lower value 0.967 | S. cerevisiae deletion strains, locus YNL067W, strain RPL9B, stronger effect = lower value 1.02 | S. cerevisiae deletion strains, locus YNL071W, strain lat1, stronger effect = lower value 1.06 | S. cerevisiae deletion strains, locus YNL153C, strain GIM3, stronger effect = lower value 1.04 | S. cerevisiae deletion strains, locus YNL183C, strain NPR1, stronger effect = lower value 0.923 | S. cerevisiae deletion strains, locus YNL209W, strain ssb2, stronger effect = lower value 1.07 | S. cerevisiae deletion strains, locus YNL233W, strain BNI4, stronger effect = lower value 1.02 | S. cerevisiae deletion strains, locus YNL248C, strain rpa49, stronger effect = lower value 1.05 | S. cerevisiae deletion strains, locus YNL250W, strain rad50, stronger effect = lower value 0.997 | S. cerevisiae deletion strains, locus YNL271C, strain bni1, stronger effect = lower value 0.996 | S. cerevisiae deletion strains, locus YNL298W, strain CLA4, stronger effect = lower value 0.978 | S. cerevisiae deletion strains, locus YNL307C, strain MCK1, stronger effect = lower value 1.05 | S. cerevisiae deletion strains, locus YNL322C, strain KRE1 (second series), stronger effect = lower value 1.08 | S. cerevisiae deletion strains, locus YNL322C, strain KRE1, stronger effect = lower value 1.02 | S. cerevisiae deletion strains, locus YNR049C, strain mso1, stronger effect = lower value 1.07 | S. cerevisiae deletion strains, locus YNR052C, strain pop2, stronger effect = lower value 1.01 | S. cerevisiae deletion strains, locus YOL006C, strain TOP1, stronger effect = lower value 0.716 | S. cerevisiae deletion strains, locus YOL012C, strain htz1 1.09 | S. cerevisiae deletion strains, locus YOL147C, strain pex11, stronger effect = lower value 1.02 | S. cerevisiae deletion strains, locus YOR001W, strain rrp6, stronger effect = lower value 1.01 | S. cerevisiae deletion strains, locus YOR061W, strain CKA2, stronger effect = lower value 1 | S. cerevisiae deletion strains, locus YOR069W, strain VPS5, stronger effect = lower value 1.02 | S. cerevisiae deletion strains, locus YOR070C, strain gyp1, stronger effect = lower value 1.06 | S. cerevisiae deletion strains, locus YOR080W, strain dia2, stronger effect = lower value 1.06 | S. cerevisiae deletion strains, locus YOR083W, strain WHI5, stronger effect = lower value 1.07 | S. cerevisiae deletion strains, locus YOR136W, strain idh2, stronger effect = lower value 1.02 | S. cerevisiae deletion strains, locus YOR144C, strain elg1, stronger effect = lower value 1.02 | S. cerevisiae deletion strains, locus YOR184W, strain ser1, stronger effect = lower value 0.997 | S. cerevisiae deletion strains, locus YOR231W, strain MKK1, stronger effect = lower value 0.963 | S. cerevisiae deletion strains, locus YOR265W, strain rbl2, stronger effect = lower value 1.05 | S. cerevisiae deletion strains, locus YOR290C, strain snf2, stronger effect = lower value 1.06 | S. cerevisiae deletion strains, locus YOR316C, strain cot1, stronger effect = lower value 1.03 | S. cerevisiae deletion strains, locus YPL051W, strain arl3, stronger effect = lower value 0.944 | S. cerevisiae deletion strains, locus YPL078C, strain atp4, stronger effect = lower value 1.05 | S. cerevisiae deletion strains, locus YPL106C, strain sse1, stronger effect = lower value 1.09 | S. cerevisiae deletion strains, locus YPL240C, strain hsp82, stronger effect = lower value 1.06 | S. cerevisiae deletion strains, locus YPL256C, strain CLN2, stronger effect = lower value 0.982 | S. cerevisiae deletion strains, locus YPR119W, strain clb2, stronger effect = lower value 1.05 | S. cerevisiae deletion strains, locus YPR141C, strain kar3, stronger effect = lower value 1.02 | S. cerevisiae deletion strains, locus YPR163C, strain tif3, stronger effect = lower value 1.07 | S. cerevisiae deletion strains, locus YPR167C, strain met16, stronger effect = lower value 1.02 | S. cerevisiae deletion strains, strain wtn01, stronger effect = lower value 1.02 | S. cerevisiae strains, strain wild type, stronger effect = lower value 1.01
